Source: PubChem
This is a sample that favours compounds with a hit; in the whole collection about 2.1% have one here.
LDHA block – LDHA (human) enzyme inhibition; P00338; purified LDHA, NADH/diaphorase-resazurin fluorescence; active compounds read low; activity change, % (values are at about 110 or 230 µM); 480,000 tested, 0.15% active; AID 1347041; in the data active = activity change below about -30%; inconclusive = mostly about -25% to -30%
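Human LDH5 at 2 nM final in Tris HCl pH 7.4 with 0.06 mM NADH and 0.2 mM pyruvate, reacted 5 minutes at room temperature. Remaining NADH coupled via diaphorase/resazurin; resorufin fluorescence read at 0 and 20 minutes, normalized to enzyme-free and DMSO wells.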
D2 ag-1 – activates the human D2 dopamine receptor | P14416 | DiscoveRx PathHunter D2 beta-arrestin, luminescence, 90 min; 100% = 57 uM dopamine signal | activation, % (no concentration beside the values) | 360,000 tested, 0.084% active; in the data active = activation above about 40%; inconclusive = between about 15% and that limit
Target sequence (P14416 whole entry, looked up): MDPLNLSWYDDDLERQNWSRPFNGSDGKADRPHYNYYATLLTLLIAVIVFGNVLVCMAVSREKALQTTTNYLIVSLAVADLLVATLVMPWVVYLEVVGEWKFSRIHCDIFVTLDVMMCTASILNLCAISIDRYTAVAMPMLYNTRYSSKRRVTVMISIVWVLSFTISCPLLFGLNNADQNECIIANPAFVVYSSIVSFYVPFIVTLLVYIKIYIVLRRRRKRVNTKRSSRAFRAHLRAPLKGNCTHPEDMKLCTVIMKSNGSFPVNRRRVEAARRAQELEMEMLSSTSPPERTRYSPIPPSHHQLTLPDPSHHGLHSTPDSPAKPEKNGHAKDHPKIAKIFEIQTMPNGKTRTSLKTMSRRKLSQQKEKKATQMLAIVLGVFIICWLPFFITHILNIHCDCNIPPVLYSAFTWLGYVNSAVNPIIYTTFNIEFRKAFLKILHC
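DiscoveRx PathHunter D2 beta-arrestin cells (2,100/well) attached overnight, then compound-stimulated 90 min at 37 C in HBSS/10 mM HEPES/0.1% Tween-20 buffer; beta-galactosidase complementation read by luminescence after 1 h at ambient temperature. Dopamine 57 uM final (EC100) as control.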
D2 ag-2 – activates the human D2 dopamine receptor; HEK293 T-REx D2 cells, calcium flux agonist mode; activation, % at 2 µM; AID 485358; 340,000 tested, 0.53% active;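 active = activation over 3 SD above normal in the single-dose calcium agonist read, cut at about 30% in these data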
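Tetracycline-induced HEK293 Trex cells with D2 receptor force-coupled to calcium signaling, plated overnight at 30 C and loaded with no-wash calcium dye. Calcium flux read kinetically for 180 s after compound addition; responses flag agonists.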
D2 PAM-1 – human D2 receptor positive allosteric modulation; AID 624464; potentiation, % (test concentration not listed); 360,000 tested, 0.23% active; P14416; DiscoveRx D2 beta-arrestin cells, luminescence, 90 min; 100% = 57 uM dopamine signal; in the data active = potentiation above about 50%; inconclusive = mostly about 30% to 49%
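PathHunter D2 cells, attached overnight at 37 deg C, received compound in DMSO plus dopamine at EC20 (50 nM final) for 90 min at 37 deg C. Beta-arrestin recruitment was read as luminescence after 1 h with detection reagent at ambient temperature.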
D2 PAM-2 – D2 dopamine receptor (human) potentiation. 340,000 tested, 0.34% active. AID 485347. P14416. potentiation, % at 10 µM. HEK293 T-REx D2, calcium flux, EC20 dopamine potentiation;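 active = potentiation over 3 SD above the plate norm, cut at about 30% in these data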
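Potentiation of an EC20 dopamine calcium response measured kinetically over 180 s, after a preceding 180 s compound-only read flagging agonists. Cells: inducible Hek293 Trex D2 line, 4000/well, cultured overnight at 30 C before dye loading.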
D2 antagonist – antagonists of human D2 dopamine receptor; P14416; HEK293 TREx D2 cells, calcium flux, dopamine EC80; inhibition, % at 10 µM; 340,000 tested, 2% active; in the data active = inhibition above about 30%; inactive = below that, where a call was filed
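Tetracycline-induced HEK293 T-REx cells expressing D2 force-coupled to calcium signalling were dye-loaded, exposed to compound for 180 s, then challenged with an EC80 of dopamine; calcium flux was followed kinetically for a further 180 s.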
Of the large screens only hits and unclear results are named; the others gave an inactive call.

CC(=O)c1cccc(NC(=O)c2ccc3ccccc3c2)c1	D2 antagonist 31
Cc1ccc(S(=O)(=O)N(C)C)cc1C(=O)NC(c1ccc2c(c1)OCCO2)C(C)C (stereo not drawn)	none (no result: D2 ag-1, D2 ag-2, D2 PAM-1, D2 PAM-2, D2 antagonist)
Cc1cccc2c1N(Cc1ccc(OC(C)C)cc1)C(=O)C2=O	none (no result: D2 ag-1, D2 ag-2, D2 PAM-1, D2 PAM-2, D2 antagonist)
CC(NC(=O)Cn1cccc1C(=O)c1ccccc1)c1ccc2c(c1)OCCO2 (stereo not drawn)	D2 PAM-2 34
Cn1c(=O)oc2cc(S(=O)(=O)N3CCOCC3)ccc21	D2 antagonist 45.9
CC1(C)CC(N(Cc2cccs2)C(=O)c2ccco2)CCO1 (stereo not drawn)	D2 PAM-2 33
COc1ccc([N+](=O)[O-])cc1C(=O)C(=O)c1ccccc1	none
C/C=C(\C)CN1CCN(c2cccc(C)c2C)CC1	D2 antagonist 85
Cc1cccc(NC(=O)Cn2c(C)cc3ccccc32)c1	none (no result: D2 ag-1, D2 ag-2, D2 PAM-1, D2 PAM-2, D2 antagonist)
CC1CCN(CCCCOc2ccccc2F)CC1	D2 antagonist 81.5
CC(C)OCCCNC(=O)c1ccc2c(c1)S(=O)(=O)c1ccccc1C2=O	D2 PAM-1 72.0
Cc1cccc(Nc2nc3c(c(=O)[nH]c(=O)n3C)n2CC(=O)O)c1C	none (no result: D2 ag-1, D2 ag-2, D2 PAM-1, D2 PAM-2, D2 antagonist)
Brc1ccccc1OCCCN1CCOCC1	none
On1c(-c2ccccc2Cl)nc2ccccc21	none
CCN1CCc2c(sc(N)c2C#N)C1	D2 ag-1 43.4, D2 PAM-1 inconclusive (no result: D2 PAM-2)
COc1ccc(OC)c(C(C(=O)NC2CCCCC2)N(Cc2ccco2)C(=O)c2ccccn2)c1 (stereo not drawn)	none
OCCCNc1ncnc2sc3c(c12)CCN(Cc1ccccc1)C3	none
CC(OC(=O)Cn1[nH]c(=O)c2ccccc2c1=O)C(=O)Nc1ccccc1F (stereo not drawn)	none (no result: D2 ag-1, D2 ag-2, D2 PAM-1, D2 PAM-2, D2 antagonist)
CSc1nc(C(=O)N2CCCC(N3CCN(c4ccccc4C)CC3)C2)cs1 (stereo not drawn)	D2 antagonist 39
COCCCNC(=O)CN(c1cc(Cl)ccc1OC)S(=O)(=O)c1ccc(C)c([N+](=O)[O-])c1	none
CN1CCN(CCNC(=O)Cc2ccc(C(F)(F)F)cc2)CC1	none (no result: D2 ag-1, D2 ag-2, D2 PAM-1, D2 PAM-2, D2 antagonist)
COc1ccccc1CNC1CCN(Cc2ccccc2)CC1	none (no result: D2 ag-2, D2 PAM-2, D2 antagonist)
Oc1oc(-c2ccccc2)nc1C=Nc1cccc2ccccc12	none
C[n+]1cnn2c1SCC1(COC1)C2	LDHA block -57.6
O=C(Cn1cccc1C(=O)c1ccccc1)NCc1ccc2c(c1)OCO2	none
CC(C)c1ccc(N(C(=O)CNC(=O)c2ccco2)C(C(=O)NC2CCCC2)c2ccncc2)cc1 (stereo not drawn)	D2 antagonist 31
C=CCNC(=S)N/N=C1/CCC=C1CCCCC	none (no result: D2 ag-1, D2 ag-2, D2 PAM-1, D2 PAM-2, D2 antagonist)
COc1ccc([N+](=O)[O-])cc1C(=O)NC1CCN(Cc2ccccc2)CC1	none (no result: D2 ag-2, D2 PAM-2, D2 antagonist)
O=C(NCCO)c1cc(-c2ccc(Cl)cc2)nc2ccccc12	none (no result: D2 ag-1, D2 ag-2, D2 PAM-1, D2 PAM-2, D2 antagonist)
COc1ccccc1NC(=O)Nc1nc(C(N)C2CCCCC2)cs1 (stereo not drawn)	none (no result: D2 ag-2, D2 PAM-2, D2 antagonist)
Cc1ccc(-c2nc(CS(=O)(=O)CC(=O)NCc3ccccc3C)c(C)o2)cc1	none (no result: D2 ag-1, D2 ag-2, D2 PAM-1, D2 PAM-2, D2 antagonist)
Nc1nc(NCCc2ccccc2)nc(NCc2ccccc2)c1[N+](=O)[O-]	D2 antagonist 45
COCCNC(=O)CN(c1cc(Cl)ccc1OC)S(=O)(=O)c1ccc(C)c([N+](=O)[O-])c1	D2 antagonist 59
O=C(N1CCN(Cc2ccccc2)CC1)C(F)(F)C(F)(F)C(F)(F)C(F)(F)F	none (no result: D2 ag-1, D2 ag-2, D2 PAM-1, D2 PAM-2, D2 antagonist)
Nc1sccc1C(=O)NCc1ccncc1	none (no result: D2 ag-1, D2 ag-2, D2 PAM-1, D2 PAM-2, D2 antagonist)
Cc1c(C(=O)C(=O)NCc2ccccc2Cl)c2ccccc2n1C	none (no result: D2 ag-1, D2 ag-2, D2 PAM-1, D2 PAM-2, D2 antagonist)
COc1cccc(C(C(=O)NC2CCCCC2)N(Cc2ccco2)C(=O)c2ccccn2)c1 (stereo not drawn)	D2 antagonist 34
CCOC(=O)C1(CC2CC2)CCN(Cc2cn(C)c3ccccc23)CC1	D2 antagonist 30
CN1CCC/C1=C/C=C1\SC(=S)NC1=O	D2 ag-2 50
COCCn1nnnc1CN1CCN(c2cccc(C(F)(F)F)c2)CC1	none
CC(C)c1noc(C(C)Sc2n[nH]c(-c3ccccc3F)n2)n1 (stereo not drawn)	none (no result: D2 ag-1, D2 ag-2, D2 PAM-1, D2 PAM-2, D2 antagonist)
COc1ccc(OC)c(CN2CCN(CCCc3ccccc3)C(CCO)C2)c1 (stereo not drawn)	D2 antagonist 69.1
CCc1ccc(-c2nc3ccccc3c(C(=O)O)c2C)cc1	none (no result: D2 ag-1, D2 ag-2, D2 PAM-1, D2 PAM-2, D2 antagonist)
